# The whole screen tested about 2,300 compounds, of which about 550 (24%) were called active. How the calls were made is not given here. A selection follows. Potency and affinity values are given separately.
# Assay: Vero E6 cell cytotoxicity, dose response, cytotoxicity control for non-replicating M. tuberculosis project, secondary assay (AID 492998);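 further: 100% = vehicle-treated cells and 0% = background wells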
# Conditions: series mostly up to 20 µM; viability: at the top concentration
row,SMILES,viability
1,NC(=O)N/N=C/c1ccccc1OC(=O)c1cc2ccccc2oc1=O,114% (inactive)
2,CCC(C)(C)NC(=O)c1ccc(Br)o1,110% (inactive)
3,O=C(Nc1ccccc1)c1ccc(Br)o1,96.5% (inactive)
4,CC(C)(C)OC(=O)N/N=C\c1ccc(OC(=O)c2ccco2)cc1,108% (inactive)
5,CC1(c2nnc(-c3ccccc3)o2)CC(c2ccc(Cl)cc2)=NO1 (configuration not stated),102% (inactive)
6,Clc1ccc(OCCOCCN2CCc3ccccc3C2)c(Cl)c1,90.1% (inactive)
7,COc1ccccc1/C=C/C=N/NC(=O)c1ccncc1,104% (inactive)
8,Cc1cc(C)n(-c2ccc(C(=O)OCC(=O)Nc3cc(Cl)ccc3[N+](=O)[O-])cc2)n1,106% (inactive)
9,Cc1ccc(CN2CC(C(=O)OCc3ccccc3Cl)CC2=O)cc1 (configuration not stated),98.3% (inactive)
10,Cc1ccc(C(=O)COC(=O)CCc2ccc(S(=O)(=O)N3CCCCC3)cc2)cc1,98.9% (inactive)
11,Cc1ccc(N2NC(=O)/C(=C/C=C/c3ccco3)C2=O)cc1C,98.1% (inactive)
12,Cc1ccc(OCCCCn2ccnc2)c(Cl)c1,84.3% (inactive)
13,CC1(C)Oc2ccc(NC(=O)C3COc4ccccc4O3)cc2O1 (configuration not stated),97.8% (inactive)
14,O=C(Oc1ccccc1Cl)c1ccc2c(=O)n3c(nc2c1)CCC3,95.4% (inactive)
15,CCOc1ncccc1C(=O)OCC(=O)N1CCc2ccccc21,98.4% (inactive)
16,C=CCOC(=O)c1ccc(-n2cnc(C)n2)nc1,102% (inactive)
17,O=C1CCC/C(=N/Nc2ccc(Cl)cc2)C1,96.4% (inactive)
18,CCc1nnc(N/N=C/c2c(F)cccc2Cl)n1N,106% (inactive)
19,CCc1ccc(Cc2cnc(NC(=O)C3=NCCN3)s2)cc1,89.2% (inactive)
20,Cn1c(SCCOc2cccc(Cl)c2)nnc1-c1ccncc1,92.3% (inactive)
21,O=C(Oc1ccccc1)c1cccc(COC(=O)c2cnccn2)c1,92.2% (inactive)

row,SMILES,viability
1,O=S(=O)(c1ccc(Cl)c2ccccc12)N1CCCC1,90.6% (inactive)
2,c1ccc(-c2noc(CC3CCCCC3)n2)nc1,93.4% (inactive)
3,O=C(COc1ccc(Cl)cc1)Nc1ccc2[nH]ncc2c1,84.2% (inactive)
4,CC(C)c1ccc(OCC(=O)NCc2ccccc2)cc1,98.7% (inactive)
5,CCOC(=O)C(C)Oc1ccc(OCc2ccccc2)cc1 (configuration not stated),85% (inactive)
6,Cc1cccc(NC(=O)c2ccc(OC3CSC3)cc2)c1,95.8% (inactive)
7,O=C(CCNc1ccc(Cl)cc1)c1cccs1,93.9% (inactive)
8,O=C(c1cccs1)N1CCN(c2ccc(Cl)cc2)CC1,98.4% (inactive)
9,Cc1ccc(CC(=O)N2CCN(c3ccc([N+](=O)[O-])cc3)CC2)cc1,81.7% (inactive)
10,O=C(NNC(=O)c1cccs1)c1ccc(Br)o1,104% (inactive)
11,O=[N+]([O-])c1ccc(CN2CCN(c3ccccc3)CC2)o1,116% (inactive)
12,O=[N+]([O-])c1ccc(N2CCN(Cc3ccc([N+](=O)[O-])o3)CC2)cc1,87% (inactive)
13,O=C(N/N=C/c1ccc([N+](=O)[O-])o1)c1ccc(NS(=O)(=O)c2cccs2)cc1,86.5% (inactive)
14,O=C1CCCC(O)=C1C=Nc1ccc2c(c1)oc1ccccc12,88.5% (inactive)
15,CCCCCCOc1ccc(C(=O)O)cc1C#N,92.4% (inactive)
16,CCC(=O)c1ccc(OC(=O)c2ccc(Br)o2)cc1,94% (inactive)
17,Cc1cccc2nc(CSc3nc4cc([N+](=O)[O-])ccc4s3)cn12,97.2% (inactive)
18,Cc1nc2scc(-c3ccccc3)c2c(=O)o1,102% (inactive)
19,C=CCn1c(C)cc(C2=NNC(=NCc3ccccc3)SC2)c1C,84.2% (inactive)
20,Cc1ccc2c(c1)c1c3n2CCN=C3CCC1,109% (inactive)
21,CCNC(=O)COC(=O)c1ccc(-c2nc3ccccc3s2)s1,109% (inactive)

row,SMILES,viability
1,Cc1ccc(/C=N/NC(=O)c2ccncc2)o1,100% (inactive)
2,Cc1ccsc1/C=N/NC(=O)c1ccncc1,106% (inactive)
3,O=C(N/N=C/c1ccc[nH]1)c1ccncc1,103% (inactive)
4,O=C(N/N=C/c1cccc2nccnc12)c1ccncc1,104% (inactive)
5,Clc1ccccc1CSc1nnc([C@@H]2CCCN2)o1,98.8% (inactive)
6,Cc1cccc(Cc2cnc(NC(=O)C3=NCCN3)s2)c1,85.1% (inactive)
7,C=C[C@]1(C)C=C2CCC3[C@](C)(CCC[C@@]3(C)C(=O)O)C2CC1 (some centres not stated),100% (inactive)
8,S=C1NC2(CCCC2)N=C1c1ccccc1,107% (inactive)
9,Cc1ccc(C)c(NC(=O)COC(=O)c2cc3ccccc3oc2=O)c1,112% (inactive)
10,CN1CCC(O)(c2ccccc2)C(C(=O)c2ccccc2)C1 (configuration not stated),70.1% (inactive)
11,Cc1cccc(N2CCN(C(=O)Cn3sc4nc(C)cc(C)c4c3=O)CC2C)c1 (configuration not stated),82.3% (inactive)
12,CCCOC(=O)NC1CCS(=O)(=O)C1 (configuration not stated),93.6% (inactive)
13,O=C(Nc1ncccn1)c1ccc([N+](=O)[O-])o1,91.3% (inactive)
14,O=C(Nc1nccs1)c1ccc(COc2ccc(Cl)cc2)o1,99.7% (inactive)
15,Cc1csc(NC(=O)c2cc([N+](=O)[O-])cc([N+](=O)[O-])c2)n1,90.4% (inactive)
16,O=C(Nc1nnc(COc2ccc(Cl)cc2)s1)c1ccco1,102% (inactive)
17,O=C(CN1CCN(c2ccc([N+](=O)[O-])cc2)CC1)Nc1ccccn1,93.9% (inactive)
18,CC(C)(C)c1csc(NC(=O)c2ccccc2O)n1,76.7% (inactive)
19,Fc1cccc2sc(N3CCCC3)nc12,102% (inactive)
20,O=C(CCC1CCCC1)NCc1ccccn1,95.9% (inactive)
